# In the supplement of paper PMC4466140:
# Columns and labels:
# Experiment in all cases: SPOT peptide array binding signal intensity (averaged, normalized) (arbitrary units (background-subtracted, floor 0; scale differs between SH3 domains)); higher = stronger binding of the SH3 domain to the peptide
# AgAbp1 = biological target: AgAbp1
# How it was run: (§1)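 Four yeast species supplied the SH3 domains, which were expressed as GST fusions in E. coli BL21(DE3) and purified on glutathione Sepharose. Incubation with cellulose membranes carrying synthetic 15-mer peptides, cysteines exchanged for serines, ran overnight at 4°C at 10 μg/ml in TBS-based blocking buffer. Binding signal is reported as normalized, background-subtracted spot intensity averaged over replicates, in arbitrary units not shared between domains.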
# AgBbc1 = biological target: AgBbc1
# How it was run: as §1
# AgBem1-D1 = biological target: AgBem1-D1
# How it was run: as §1
# AgBzz1-D1 = biological target: AgBzz1-D1
# How it was run: as §1
# AgBzz1-D2 = biological target: AgBzz1-D2
# How it was run: as §1
# AgCyk3 = biological target: AgCyk3
# How it was run: as §1
# AgFus1 = biological target: AgFus1
# How it was run: as §1
# AgHof1 = biological target: AgHof1
# How it was run: as §1
# AgHse1 = biological target: AgHse1
# How it was run: as §1
# AgLsb1 = biological target: AgLsb1
# How it was run: as §1
# AgLsb4 = biological target: AgLsb4
# How it was run: as §1
# AgMyo5 = biological target: AgMyo5
# How it was run: as §1
# AgNbp2 = biological target: AgNbp2
# How it was run: as §1
# AgRvs167 = biological target: AgRvs167
# How it was run: as §1
# AgSho1 = biological target: AgSho1
# How it was run: as §1
# AgSla1-D1-D2 = biological target: AgSla1-D1-D2
# How it was run: as §1
# AgSla1-D3 = biological target: AgSla1-D3
# How it was run: as §1
# CaAbp1-D1 = biological target: CaAbp1-D1
# How it was run: as §1
# CaAbp1-D2 = biological target: CaAbp1-D2
# How it was run: as §1
# CaBbc1 = biological target: CaBbc1
# How it was run: as §1
# CaBem1-D1 = biological target: CaBem1-D1
# How it was run: as §1
# CaBzz1-D1 = biological target: CaBzz1-D1
# How it was run: as §1
# CaBzz1-D2 = biological target: CaBzz1-D2
# How it was run: as §1
# CaCyk3 = biological target: CaCyk3
# How it was run: as §1
# CaFus1 = biological target: CaFus1
# How it was run: as §1
# CaHof1 = biological target: CaHof1
# How it was run: as §1
# CaHse1 = biological target: CaHse1
# How it was run: as §1
# CaLsb1 = biological target: CaLsb1
# How it was run: as §1
# CaLsb4 = biological target: CaLsb4
# How it was run: as §1
# CaMyo5 = biological target: CaMyo5
# How it was run: as §1
# CaNbp2 = biological target: CaNbp2
# How it was run: as §1
# CaRvs167 = biological target: CaRvs167
# How it was run: as §1
# CaRvs167-3 = biological target: CaRvs167-3
# How it was run: as §1
# CaSho1 = biological target: CaSho1
# How it was run: as §1
# CaSla1-D1-D2 = biological target: CaSla1-D1-D2
# How it was run: as §1
# CaSla1-D3 = biological target: CaSla1-D3
# How it was run: as §1
# ScAbp1 = biological target: ScAbp1
# How it was run: as §1
# ScBbc1 = biological target: ScBbc1
# How it was run: as §1
# ScBem1-D1 = biological target: ScBem1-D1
# How it was run: as §1
# ScBzz1-D1 = biological target: ScBzz1-D1
# How it was run: as §1
# ScBzz1-D2 = biological target: ScBzz1-D2
# How it was run: as §1
# ScCyk3 = biological target: ScCyk3
# How it was run: as §1
# ScFus1 = biological target: ScFus1
# How it was run: as §1
# ScHof1 = biological target: ScHof1
# How it was run: as §1
# ScHse1 = biological target: ScHse1
# How it was run: as §1
# ScLsb1 = biological target: ScLsb1
# How it was run: as §1
# ScLsb2 = biological target: ScLsb2
# How it was run: as §1
# ScLsb3 = biological target: ScLsb3
# How it was run: as §1
# ScLsb4 = biological target: ScLsb4
# How it was run: as §1
# ScMyo3 = biological target: ScMyo3
# How it was run: as §1
# ScMyo5 = biological target: ScMyo5
# How it was run: as §1
# ScNbp2 = biological target: ScNbp2
# How it was run: as §1
# ScPex13 = biological target: ScPex13
# How it was run: as §1
# ScRvs167 = biological target: ScRvs167
# How it was run: as §1
# ScSho1 = biological target: ScSho1
# How it was run: as §1
# ScSla1-D1-D2 = biological target: ScSla1-D1-D2
# How it was run: as §1
# ScSla1-D3 = biological target: ScSla1-D3
# How it was run: as §1
# SpAbp1-D1 = biological target: SpAbp1-D1
# How it was run: as §1
# SpBbc1 = biological target: SpBbc1
# How it was run: as §1
# SpBzz1-D1 = biological target: SpBzz1-D1
# How it was run: as §1
# SpBzz1-D2 = biological target: SpBzz1-D2
# How it was run: as §1
# SpCyk3 = biological target: SpCyk3
# How it was run: as §1
# SpHof1 = biological target: SpHof1
# How it was run: as §1
# SpHof1-2 = biological target: SpHof1-2
# How it was run: as §1
# SpHof1-3 = biological target: SpHof1-3
# How it was run: as §1
# SpHse1 = biological target: SpHse1
# How it was run: as §1
# SpLsb1 = biological target: SpLsb1
# How it was run: as §1
# SpLsb4 = biological target: SpLsb4
# How it was run: as §1
# SpMyo1 = biological target: SpMyo1
# How it was run: as §1
# SpNbp2 = biological target: SpNbp2
# How it was run: as §1
# SpPex13 = biological target: SpPex13
# How it was run: as §1
# SpRvs167 = biological target: SpRvs167
# How it was run: as §1
# SpSla1-D1-D2 = biological target: SpSla1-D1-D2
# How it was run: as §1
# SpSla1-D3 = biological target: SpSla1-D3
# How it was run: as §1
binder,measurement,setting,value
LLGRKRPVMERVVDI,SPOT peptide array binding signal intensity,AgAbp1,≤ 0
same,SPOT peptide array binding signal intensity,AgBbc1,27
same,SPOT peptide array binding signal intensity,AgBem1-D1,41
same,SPOT peptide array binding signal intensity,AgBzz1-D1,47
same,SPOT peptide array binding signal intensity,AgBzz1-D2,35
same,SPOT peptide array binding signal intensity,AgCyk3,1
same,SPOT peptide array binding signal intensity,AgFus1,142
same,SPOT peptide array binding signal intensity,AgHof1,2.5
same,SPOT peptide array binding signal intensity,AgHse1,586
same,SPOT peptide array binding signal intensity,AgLsb1,0.25
same,SPOT peptide array binding signal intensity,AgLsb4,65.5
same,SPOT peptide array binding signal intensity,AgMyo5,3.5
same,SPOT peptide array binding signal intensity,AgNbp2,144
same,SPOT peptide array binding signal intensity,AgRvs167,3.67
same,SPOT peptide array binding signal intensity,AgSho1,76.5
same,SPOT peptide array binding signal intensity,AgSla1-D1-D2,18
same,SPOT peptide array binding signal intensity,AgSla1-D3,0.5
same,SPOT peptide array binding signal intensity,CaAbp1-D1,21
same,SPOT peptide array binding signal intensity,CaAbp1-D2,51
same,SPOT peptide array binding signal intensity,CaBbc1,99.5
same,SPOT peptide array binding signal intensity,CaBem1-D1,60.5
same,SPOT peptide array binding signal intensity,CaBzz1-D1,236
same,SPOT peptide array binding signal intensity,CaBzz1-D2,63.5
same,SPOT peptide array binding signal intensity,CaCyk3,46
same,SPOT peptide array binding signal intensity,CaFus1,398
same,SPOT peptide array binding signal intensity,CaHof1,0.5
same,SPOT peptide array binding signal intensity,CaHse1,54
same,SPOT peptide array binding signal intensity,CaLsb1,≤ 0
same,SPOT peptide array binding signal intensity,CaLsb4,163
same,SPOT peptide array binding signal intensity,CaMyo5,10.8
NRARYLPQNPDIIAG,SPOT peptide array binding signal intensity,AgAbp1,≤ 0
same,SPOT peptide array binding signal intensity,AgBbc1,≤ 0
same,SPOT peptide array binding signal intensity,AgBem1-D1,≤ 0
same,SPOT peptide array binding signal intensity,AgBzz1-D1,9
same,SPOT peptide array binding signal intensity,AgBzz1-D2,19
same,SPOT peptide array binding signal intensity,AgCyk3,≤ 0
same,SPOT peptide array binding signal intensity,AgFus1,8
same,SPOT peptide array binding signal intensity,AgHof1,3.5
same,SPOT peptide array binding signal intensity,AgHse1,85
same,SPOT peptide array binding signal intensity,AgLsb1,1
same,SPOT peptide array binding signal intensity,AgLsb4,7
same,SPOT peptide array binding signal intensity,AgMyo5,0.5
same,SPOT peptide array binding signal intensity,AgNbp2,≤ 0
same,SPOT peptide array binding signal intensity,AgRvs167,0.5
same,SPOT peptide array binding signal intensity,AgSho1,1
same,SPOT peptide array binding signal intensity,AgSla1-D1-D2,2
same,SPOT peptide array binding signal intensity,AgSla1-D3,3.25
same,SPOT peptide array binding signal intensity,CaAbp1-D1,≤ 0
same,SPOT peptide array binding signal intensity,CaAbp1-D2,≤ 0
same,SPOT peptide array binding signal intensity,CaBbc1,≤ 0
same,SPOT peptide array binding signal intensity,CaBem1-D1,≤ 0
same,SPOT peptide array binding signal intensity,CaBzz1-D1,58
same,SPOT peptide array binding signal intensity,CaBzz1-D2,26.5
same,SPOT peptide array binding signal intensity,CaCyk3,≤ 0
same,SPOT peptide array binding signal intensity,CaFus1,29
same,SPOT peptide array binding signal intensity,CaHof1,≤ 0
same,SPOT peptide array binding signal intensity,CaHse1,13.8
same,SPOT peptide array binding signal intensity,CaLsb1,1
same,SPOT peptide array binding signal intensity,CaLsb4,4
same,SPOT peptide array binding signal intensity,CaMyo5,4.25
same,SPOT peptide array binding signal intensity,CaNbp2,59
same,SPOT peptide array binding signal intensity,CaRvs167,4.17
same,SPOT peptide array binding signal intensity,CaRvs167-3,1.75
same,SPOT peptide array binding signal intensity,CaSho1,17.5
same,SPOT peptide array binding signal intensity,CaSla1-D1-D2,≤ 0
same,SPOT peptide array binding signal intensity,CaSla1-D3,≤ 0
same,SPOT peptide array binding signal intensity,ScAbp1,7.5
same,SPOT peptide array binding signal intensity,ScBbc1,≤ 0
same,SPOT peptide array binding signal intensity,ScBem1-D1,7
same,SPOT peptide array binding signal intensity,ScBzz1-D1,7
same,SPOT peptide array binding signal intensity,ScBzz1-D2,≤ 0
same,SPOT peptide array binding signal intensity,ScCyk3,3
same,SPOT peptide array binding signal intensity,ScFus1,≤ 0
same,SPOT peptide array binding signal intensity,ScHof1,1.5
same,SPOT peptide array binding signal intensity,ScHse1,647
same,SPOT peptide array binding signal intensity,ScLsb1,1.5
same,SPOT peptide array binding signal intensity,ScLsb2,≤ 0
same,SPOT peptide array binding signal intensity,ScLsb3,58
same,SPOT peptide array binding signal intensity,ScLsb4,≤ 0
same,SPOT peptide array binding signal intensity,ScMyo3,≤ 0
same,SPOT peptide array binding signal intensity,ScMyo5,9.25
same,SPOT peptide array binding signal intensity,ScNbp2,≤ 0
same,SPOT peptide array binding signal intensity,ScPex13,2.75
same,SPOT peptide array binding signal intensity,ScRvs167,5.83
same,SPOT peptide array binding signal intensity,ScSho1,87.5
same,SPOT peptide array binding signal intensity,ScSla1-D1-D2,≤ 0
same,SPOT peptide array binding signal intensity,ScSla1-D3,≤ 0
same,SPOT peptide array binding signal intensity,SpAbp1-D1,≤ 0
same,SPOT peptide array binding signal intensity,SpBbc1,≤ 0
same,SPOT peptide array binding signal intensity,SpBzz1-D1,31.5
same,SPOT peptide array binding signal intensity,SpBzz1-D2,0.75
same,SPOT peptide array binding signal intensity,SpCyk3,≤ 0
same,SPOT peptide array binding signal intensity,SpHof1,32.8
same,SPOT peptide array binding signal intensity,SpHof1-2,13
same,SPOT peptide array binding signal intensity,SpHof1-3,251
same,SPOT peptide array binding signal intensity,SpHse1,204
same,SPOT peptide array binding signal intensity,SpLsb1,2
same,SPOT peptide array binding signal intensity,SpLsb4,38
same,SPOT peptide array binding signal intensity,SpMyo1,7
same,SPOT peptide array binding signal intensity,SpNbp2,3
same,SPOT peptide array binding signal intensity,SpPex13,1
same,SPOT peptide array binding signal intensity,SpRvs167,5.67
same,SPOT peptide array binding signal intensity,SpSla1-D1-D2,≤ 0
same,SPOT peptide array binding signal intensity,SpSla1-D3,≤ 0
